13 molecules from PubChem BioAssay (NCI) can be followed below.

The panel holds about 83,000 compounds, 20% with a hit somewhere; the sample as a whole holds those more often.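 Cells were grown in 96-well plates and exposed to the test compound at a single concentration for 48 hours; results are reported as percent growth, with values below 10 considered active.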 A number with no mark means an inactive call. Calls of active or inactive are those of the source.

Test systems include NCI-H23 lung; NCI-H226 lung; NCI-H322M lung; HOP-62 NSCLC; NCI-H460 lung; HOP-92 NSCLC; NCI-H522 lung; A549/ATCC NSCLC; 786-0 renal; COLO 205 colon.
Holding throughout (test): NCI-60 one-dose screen, 48 h (100 = growth as untreated, 0 = no growth, -100 = all killed)
Conditions in all cases: 10 µM unless noted

For the molecule `COc1cc2c(cc1OCCCOc1cc3c(cc1OC)C(=O)N1CCC[C@H]1C=N3)C=CC(C)(C)O2`, the growth in the test with NCI-H23 lung was 107%; with NCI-H226 lung, 82.7%; with NCI-H322M lung it was 133%; in the test on HOP-62 NSCLC it was 101%; in the test with NCI-H460 lung, 108%; with HOP-92 NSCLC, 66.3%. In addition, the growth in the test on NCI-H522 lung is 83.7%; with A549/ATCC NSCLC, 99.3%; in the test on 786-0 renal, 102%; in the test with COLO 205 colon it was 103%.
For the molecule `NC(=Nc1ccccc1)SCCCSC(N)=Nc1ccccc1`, the growth is 92.6% in the test on NCI-H23 lung; 93.6% with NCI-H226 lung; 81.8% in the test on NCI-H322M lung; 96.5% with HOP-62 NSCLC; 100% in the test on NCI-H460 lung; 41.6% in the test with HOP-92 NSCLC. Also, the growth with NCI-H522 lung was 69.2%; in the test on A549/ATCC NSCLC, 89.5%; with 786-0 renal it was 102%; in the test on COLO 205 colon it was 78.7%.
Turning to `O=C(O)C1[S][Sb]([CH](C(=O)O)[CH](C(=O)O)[Sb]2[S]C(C(=O)O)C(C(=O)O)[S]2)[S]C1C(=O)O` (stereo not given), the growth is 104% in the test on NCI-H23 lung; 105% in the test with NCI-H226 lung; 95.8% with NCI-H322M lung; 123% with HOP-62 NSCLC; 84.6% in the test with NCI-H460 lung; 91.6% in the test with HOP-92 NSCLC. The growth in the test with NCI-H522 lung is 42.4%; with A549/ATCC NSCLC, 89.2%; in the test with 786-0 renal, 93.7%; in the test with COLO 205 colon it was 114%.
For the molecule `COc1cc2cc(C(=O)Nc3ccccc3)c(N)nc2cc1OC`, the growth was 77.6% in the test with NCI-H23 lung; 65.2% in the test on NCI-H226 lung; 44.1% in the test with NCI-H322M lung; 47.7% with HOP-62 NSCLC; -40.2% (active) in the test with NCI-H460 lung; -11.4% (active) in the test on HOP-92 NSCLC. For the same molecule, the growth in the test with NCI-H522 lung was -65.3% (active); in the test on A549/ATCC NSCLC it was 15.3%; in the test with 786-0 renal, 21.2%; in the test with COLO 205 colon it was -93.3% (active).
Consider `O=c1[nH]c2cc(Cl)c(Cl)cc2o1`, for which the growth in the test with NCI-H23 lung was 108%; in the test with NCI-H226 lung it was 90.5%; in the test with NCI-H322M lung, 109%; with HOP-62 NSCLC, 96.8%; in the test on NCI-H460 lung, 109%; with HOP-92 NSCLC, 101%. For the same molecule, the growth with NCI-H522 lung is 103%; with A549/ATCC NSCLC, 114%; with 786-0 renal, 97.1%; in the test with COLO 205 colon, 123%.
With `COc1ccc2[nH]c(O)c(/C=c3/ccc4c(c3)N=C(c3ccc(F)cc3)N=4)c2c1`, the growth with NCI-H23 lung is 71.7%; with NCI-H226 lung, 85.4%; in the test with NCI-H322M lung, 49.4%; with HOP-62 NSCLC, 34.2%; with NCI-H460 lung, 36.9%; in the test on HOP-92 NSCLC, 4.86% (active). In addition, the growth in the test with NCI-H522 lung is 81%; with A549/ATCC NSCLC, 37.6%; with 786-0 renal, -30.1% (active); in the test with COLO 205 colon, 72.9%.
In the case of `CC(C)c1ccc(Cn2ccc3c4c(N)nc(NC5CC5)nc4ccc32)cc1`, the growth with NCI-H23 lung was -71.3% (active); in the test on NCI-H226 lung it was -73.3% (active); in the test with NCI-H322M lung, -93.2% (active); with HOP-62 NSCLC, -74.8% (active); in the test on NCI-H460 lung, -84.2% (active); with HOP-92 NSCLC, -88.2% (active). In addition, the growth was -81.8% (active) with NCI-H522 lung, -80.9% (active) in the test on A549/ATCC NSCLC, -91.6% (active) in the test with 786-0 renal and -78% (active) with COLO 205 colon.
On to `CC(C)OC(=O)c1ccc([N+](=O)[O-])cc1`, for which the growth is 103% in the test on NCI-H23 lung; 106% with NCI-H226 lung; 111% in the test with NCI-H322M lung; 110% in the test with HOP-62 NSCLC; 109% in the test with NCI-H460 lung; 84.1% in the test on HOP-92 NSCLC. Besides, the growth is 105% in the test on NCI-H522 lung, 101% in the test on A549/ATCC NSCLC, 109% in the test on 786-0 renal and 123% with COLO 205 colon.
Turning to `COc1ccc(C2CC(c3cccc(Nc4ccnc5cc(Cl)ccc45)c3)=NN2c2ccc(Cl)cc2)cc1` (stereo not given), the growth is 84.4% in the test on NCI-H23 lung; 83.6% in the test on NCI-H226 lung; 72.4% in the test on NCI-H322M lung; 88.7% in the test with HOP-62 NSCLC; 47.6% in the test on NCI-H460 lung; 68.5% in the test with HOP-92 NSCLC. The growth with NCI-H522 lung was 90.4%; in the test on A549/ATCC NSCLC, 70.6%; with 786-0 renal it was 74.4%; with COLO 205 colon it was 73.9%.
`COc1cc(/C=C2\C(=O)Nc3ccc(N(C)C)cc32)cc(OC)c1OC`: the growth with NCI-H23 lung is 26.8%; in the test on NCI-H226 lung, 25.8%; in the test with NCI-H322M lung, 37.6%; in the test with HOP-62 NSCLC, 45.5%; with NCI-H460 lung, 6.86% (active); in the test on HOP-92 NSCLC, 33.2%. Further, the growth in the test on NCI-H522 lung is 23.8%; with A549/ATCC NSCLC, -3.78% (active); with 786-0 renal it was 28.4%; in the test on COLO 205 colon, 28%.
Turning to `CC1=NC(c2ccc(Cl)cc2)C2=C(N1)/C(=C/c1ccc(Cl)cc1)CCC2` (stereo not given), the growth was 81.8% with NCI-H23 lung; 113% in the test on NCI-H226 lung; 94.5% in the test on NCI-H322M lung; 106% with HOP-62 NSCLC; 99.4% in the test with NCI-H460 lung; 86.4% in the test on HOP-92 NSCLC. In addition, the growth with NCI-H522 lung is 98.6%; with A549/ATCC NSCLC it was 89%; in the test with 786-0 renal, 92.7%; in the test with COLO 205 colon it was 99%.
Take `COc1cc(C2CC(c3ccc(Cl)cc3)=NN2C=O)ccc1OS(=O)(=O)c1ccc(C)cc1` (stereo not given): the growth in the test with NCI-H23 lung is 83.5%; in the test on NCI-H226 lung, 84.5%; in the test with NCI-H322M lung, 97%; in the test on HOP-62 NSCLC, 96.6%; in the test with NCI-H460 lung, 91%; in the test with HOP-92 NSCLC, 85.1%. Besides, the growth with NCI-H522 lung was 82.7%; with A549/ATCC NSCLC it was 78.8%; in the test with 786-0 renal, 88.4%; in the test on COLO 205 colon, 100%.
For the molecule `Cc1nc2ccc(Nc3nc(NCCN4CCOCC4)nc(Nc4ccc(F)cc4)n3)cc2n1Cc1ccccc1`, the growth in the test with NCI-H23 lung is 67%; in the test with NCI-H226 lung, 72.1%; in the test with NCI-H322M lung, 64.1%; with HOP-62 NSCLC, 47.8%; with NCI-H460 lung it was 29.4%; with HOP-92 NSCLC, 30.3%. Also, the growth is 58.7% with NCI-H522 lung, 46.3% with A549/ATCC NSCLC, 4.17% (active) with 786-0 renal and 1.19% (active) with COLO 205 colon.
